This is a sample that favours compounds with a hit; in the whole collection about 1.7% have one here.
p53ts 32C kill = kills p53ts cells at the permissive temperature; H1299-p53A138V at 32C, ATP luminescence viability, 24 h; Potency, µM (titrated, usually from 46.1 µM), without a hit: top-dose activity change, negative = cytotoxicity, usual class: cytotoxic; hit rate 0.93% among 130,000; AID 924;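 note: 0% = DMSO and -100% = full killing by reference compound; nearly all actives have a fitted effect of over 55% in size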
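ATP-content luminescence (ATPlite) read-out after 24 h compound exposure at 32C in H1299-p53A138V cells (600/well). Tested up to 46 uM. Normalized to DMSO (0%) and 100 uM tamoxifen (100% killing); Hill-fit AC50.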
Peg3 imprint = induces erasure of genomic imprints in mouse ES cells; mouse ES Peg3-LacZ reporter, beta-gal luminescence, 40 h; Potency, µM (top dose mostly 60.7 µM), for the others: at the top dose activity change, positive = activation, hits mostly activators; hit rate 0.02% among 110,000; AID 1948
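Each well holds 300 Peg3LacZ-Neo (maternal) female ES cells incubated 40 h at 37C, 5% CO2. LacZ is measured by BetaGlo luminescence, with AC50 and maximum efficacy derived from dose-response curves.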
IkB signaling = suppresses IkB signaling in ABC-DLBCL reporter cells | ABC-DLBCL IkBa-CBG/CBR dual luciferase ratio, 4 h; response scale: scaled: untreated 0%, proteasome inhibitor 100% | Potency, µM (series often up to 57.1 µM), without a hit: at the highest dose IkBa stabilization activation | hit rate 0.04% among 110,000 | AID 445; active = well fitted curve in the direction sought with a large enough effect in the signal ratio, not every such curve was filed as active; inconclusive = small, poorly fitted or top-dose-only effect, or a change in a side signal; the % refers to the signal ratio;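 note: the direction sought is a rising ratio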
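Luminescence ratio of IκBα-fused green versus native red beetle luciferase in OCI-Ly3 cells, 4 h post-doxycycline with compound; red signal alone, scaled from basal (0%) to zero light (-100%), flagged nonspecific or cytotoxic effects.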
p53ts 39C kill = cytotoxicity in p53ts cells at nonpermissive temperature | H1299-p53A138V viability at 39C, ATP luminescence, 24 h | Potency, µM (series often up to 46.1 µM), inactives show top-dose activity change, negative = cell killing, actives largely listed as cytotoxic | hit rate 1.5% among 130,000 | AID 902; note: % is set by controls: 0 for no effect and ±100 for the full control effect; nearly all actives have a fitted effect of over 55% in size
* marks the source's active call; other numbers are inactive results; ? = inconclusive; . = not tested or not shown; ! = a repeat was not active; [ ] = another dose, or the depositor's remark. Unless noted, calls come from the whole dose curve; as a rule, active = well fitted curve in the direction sought with a large enough effect; inconclusive = small, poorly fitted or top-dose-only effect, or another doubt; inactive = no such curve, though single readings can be large; an effect the other way counts as inactive or inconclusive. Potency is the fitted concentration of half-maximal effect.

SMILES	p53ts 32C kill	Peg3 imprint	IkB signaling	p53ts 39C kill
COc1cccc(Cn2c(=O)c(-c3ccc(Cl)cc3)nc3cnc(N4CCNCC4)nc32)c1	13µM*	-44%	-6%[11.4 µM]	?
CCOC(=O)c1c(-c2ccccc2)oc2cc(Br)c(OCc3ccccc3)cc12	12%	-12%[10.9 µM]	6%	12%
CCCCN(C)S(=O)(=O)c1ccc(C(=O)Nc2nnc(CSC)o2)cc1	-21%	-24%	1%	10µM*
O=[N+]([O-])c1ccc(O)c(/C=N/Nc2ccccn2)c1	-22%	.	.	5.6µM*
Oc1cccc2ccc(SSc3ccc4cccc(O)c4n3)nc12	4%[9.22 µM]	-3%[10.9 µM]	0%[11.4 µM]	-2%[9.22 µM]
O=C(Nc1ccc2nc(SCC(=O)N3CCc4ccccc43)sc2c1)c1cccc(F)c1	3%	-18%[10.9 µM]	0%	-20%
COc1ccc(C(=O)Nc2ccc3nc(SCC(=O)N4CCOCC4)sc3c2)cc1	-6%	-12%[10.9 µM]	?	18%
O=C1CC(c2ccccc2O)Oc2ccc(O)cc21 (stereo unspecified)	17%	4%	.	-5%
Cn1c(SC2=CS(=O)(=O)c3ccccc32)nc2ccccc21	?	-23%	?	13µM*
Fc1ccccc1CSc1ncnc2c1oc1ccccc12	13µM*	-87%	9%	13µM*
Cc1ccc2scc(N3CCCCC3C)c(=O)c2c1 (stereo unspecified)	10µM*	-17%[10.9 µM]	6%	6.3µM*
Clc1cccc(-c2nc(-c3ccccn3)no2)c1	5µM*	-93%	?	3.2µM*
O=C(O)c1cc(/C=N\O)ccc1OCc1ccccc1	-1%	4%	?	9%
CCCCS(=O)(=O)c1nc(-c2ccc(Br)cc2)cc(-c2ccccc2)c1C#N	2µM*	-37%[10.9 µM]	3.2µM*	?
CC(=O)c1ccc(NC(=O)c2nc3ccccc3n(C)c2=O)cc1	2.5µM*	-30%[10.9 µM]	-2%	2.5µM*
COc1ccccc1-c1cc(C(F)(F)F)nc(S(=O)(=O)CCCC(=O)Nc2cc(Br)ccc2O)n1	20µM*	-17%[10.9 µM]	?	?
c1ccc(-c2cn3c4c(sc3n2)CCCC4)cc1	1µM*	-88%	?	0.63µM*
CCC1CN(C(=O)Nc2cc(Cl)c(OC)cc2OC)c2ccccc2O1 (stereo unspecified)	2%	-10%[10.9 µM]	-3%	0%
COc1ccccc1NC(=O)Nc1ccc2c(c1)OCCO2	10µM*	-86%	?	13µM*
Cc1ccc(-c2nc3n(n2)C(c2ccccc2C)C=C(c2ccc(Cl)cc2)N3)cc1 (stereo unspecified)	4%	1%[10.9 µM]	?	-7%
Cc1cccc(NC(=O)Cn2cc(S(=O)(=O)c3ccc(F)cc3)c(=O)c3cc4c(cc32)OCO4)c1	12%	10%[10.9 µM]	?	-14%
N#Cc1c(/N=C/c2ccc(Br)s2)sc2c1CCC2	-1%	.	.	12%
O=c1[nH]n(-c2cccc3cccnc23)c(=O)c2ccccc12	5%	24%	-2%	-7%
CCc1ccc(C2=CC(c3cccc(C)c3)n3c(nc4ccccc43)N2)cc1 (stereo unspecified)	8.9µM*	-17%[10.9 µM]	?	5µM*
COc1ccc(N=c2oc3cc(O)ccc3cc2C(=O)NCC2CCCO2)cc1 (stereo unspecified)	4%	.	?	10%
SMILES	p53ts 32C kill	Peg3 imprint	IkB signaling	p53ts 39C kill
CCn1nnc(NC(=O)c2cccnc2)n1	-13%	4%	4%	7%
CN=c1scc(C)n1/N=C/c1ccc(O)cc1	7.9µM*	-48%	0%	?
CCCCNC(=O)CCC(=O)NNc1nc2ccccc2c2nc(-c3ccccc3)nn12	-2%	?	3%	13µM*
Cc1nc2ccc(S(=O)(=O)NC(C(=O)N3CCN(c4ccc(Cl)cc4)CC3)C(C)C)cc2s1 (stereo unspecified)	-4%	-4%[10.9 µM]	?	-24%
CN1CCN(CCC=C2c3ccccc3Sc3ccc(S(=O)(=O)N(C)C)cc32)CC1	-30%	-31%	-9%	16µM*!
CCCN(CCC)CCNC(=O)C1CCN(c2nc3ccc(CC)cc3s2)CC1	13µM*	-12%[10.9 µM]	?	?
CC(C)c1ccc2oc(-c3ccc(N)cc3)nc2c1	6.3µM*	-53%	?	6.3µM*
COC(=O)c1ccc(Nc2nc(-c3ccc(C)cc3)nc3ccccc23)cc1	?	-23%[10.9 µM]	?	13µM*

Screens as filed in PubChem.
